Laboratory results reported in PubChem BioAssay.
Values without a mark were called inactive. For some assays here: Results with a measured potency or affinity are listed apart. Activity calls are given as the source filed them. Unless noted, how the calls were made is not given here.

What was measured:
[1] = antimalarial activity against Dd2 strain (AID 2302;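 active means growth inhibition above 50% at the single 2 µM test dose, taken to imply half-maximal potency below 2 µM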;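 further: 0% = DMSO untreated growth and 100% = chloroquine plus artemisinin killed control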); conditions: P. falciparum Dd2 in RBCs, LDH growth readout, 72 h; at 2 µM; stronger effect = higher value
[2] = HepG2 cytotoxicity, primary screen, cytotoxicity control for P. falciparum antimalarial project, cell-based, ATP luminescence (AID 2303;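 active means inhibition above 50%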;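 further: 0% = DMSO wells and 100% = digitonin-killed cells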); conditions: HepG2 viability, 24-48 h, at 10 µM, stronger effect = higher value
[3] = target: L-lactate dehydrogenase (Plasmodium falciparum (isolate CDC / Honduras)) (UniProt Q27743); assay: PfLDH activity inhibition – cell lysate, 3D7 strain, counter-screen for P. falciparum growth inhibition project (AID 2304);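 further: 0% = vehicle and 100% = reference inhibitor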; conditions: P. falciparum 3D7 crude extract, LDH APAD/NBT absorbance; at 2 µM; stronger effect = higher value
Sequence of L-lactate dehydrogenase (Plasmodium falciparum (isolate CDC / Honduras)) (Q27743 whole entry, looked up): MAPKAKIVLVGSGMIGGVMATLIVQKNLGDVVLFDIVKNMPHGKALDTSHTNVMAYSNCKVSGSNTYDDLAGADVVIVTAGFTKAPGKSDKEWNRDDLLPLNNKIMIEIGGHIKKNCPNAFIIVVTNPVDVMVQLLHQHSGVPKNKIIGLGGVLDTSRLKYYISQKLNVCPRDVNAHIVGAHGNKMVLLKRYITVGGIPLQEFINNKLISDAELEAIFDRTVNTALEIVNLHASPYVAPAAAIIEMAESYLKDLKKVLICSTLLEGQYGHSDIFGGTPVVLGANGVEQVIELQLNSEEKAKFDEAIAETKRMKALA

[4] = inhibition of 3D7 malaria parasite growth – strain 3D7 (AID 2306);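 further: 0% = DMSO wells and 100% = chloroquine plus artemisinin control wells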; conditions: P. falciparum 3D7 erythrocytic growth, LDH absorbance, 72 h; at 2 µM; stronger effect = higher value
[5] = target: Calcium-dependent protein kinase 1 (Plasmodium falciparum (isolate 3D7)) (UniProt P62344); assay: PfCDPK1 kinase inhibitors, biochemical, TCAMS library (AID 1159585; cut-off not given, nearly all actives have IC50 up to about 0.98 µM;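 further: inhibitors leave more ATP so luminescence rises with inhibition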); conditions: recombinant PfCDPK1, Kinase-Glo ATP depletion luminescence
Sequence of Calcium-dependent protein kinase 1 (Plasmodium falciparum (isolate 3D7)) (P62344 whole entry, looked up): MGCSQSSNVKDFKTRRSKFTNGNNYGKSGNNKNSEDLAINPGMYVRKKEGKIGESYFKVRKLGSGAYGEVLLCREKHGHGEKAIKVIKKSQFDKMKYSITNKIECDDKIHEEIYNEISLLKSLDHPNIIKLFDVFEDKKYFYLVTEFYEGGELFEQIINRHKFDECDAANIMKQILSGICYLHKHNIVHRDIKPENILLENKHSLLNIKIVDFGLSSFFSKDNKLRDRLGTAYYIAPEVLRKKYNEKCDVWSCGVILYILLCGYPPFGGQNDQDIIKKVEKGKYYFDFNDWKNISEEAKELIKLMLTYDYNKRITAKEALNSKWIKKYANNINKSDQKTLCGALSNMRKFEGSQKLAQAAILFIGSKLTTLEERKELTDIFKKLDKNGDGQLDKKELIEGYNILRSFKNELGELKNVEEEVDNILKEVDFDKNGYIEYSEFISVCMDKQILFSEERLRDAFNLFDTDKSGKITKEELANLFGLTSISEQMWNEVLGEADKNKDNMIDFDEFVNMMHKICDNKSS

[6] = target: Plasmodium falciparum protein kinase 6 (PK6, PF3D7_1337100) (UniProt Q8IDW1); assay: PfPK6 kinase inhibitors, biochemical, TCAMS library (AID 1159586); conditions: recombinant PfPK6, Kinase-Glo ATP depletion luminescence
Sequence of Plasmodium falciparum protein kinase 6 (PK6, PF3D7_1337100) (Q8IDW1 1-305): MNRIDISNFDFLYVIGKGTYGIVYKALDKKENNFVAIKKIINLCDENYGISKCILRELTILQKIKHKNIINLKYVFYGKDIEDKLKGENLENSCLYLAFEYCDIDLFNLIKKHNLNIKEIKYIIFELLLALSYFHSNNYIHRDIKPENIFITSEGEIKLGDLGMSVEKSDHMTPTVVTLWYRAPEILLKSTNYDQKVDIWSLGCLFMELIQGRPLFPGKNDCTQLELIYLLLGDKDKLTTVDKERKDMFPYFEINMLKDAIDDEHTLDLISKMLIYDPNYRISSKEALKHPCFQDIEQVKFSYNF

[7] = target: Protein kinase 7 (PK7), Plasmodium falciparum 3D7 (PF3D7_0213400) (UniProt Q7YTF7); assay: inhibition of Plasmodium PK7 catalytic activity – biochemical, TCAMS antimalarial set, Kinase-Glo luminescence (AID 1159587); conditions: recombinant PfPK7, Kinase-Glo ATP depletion luminescence
Sequence of Protein kinase 7 (PK7), Plasmodium falciparum 3D7 (PF3D7_0213400) (Q7YTF7 1-343): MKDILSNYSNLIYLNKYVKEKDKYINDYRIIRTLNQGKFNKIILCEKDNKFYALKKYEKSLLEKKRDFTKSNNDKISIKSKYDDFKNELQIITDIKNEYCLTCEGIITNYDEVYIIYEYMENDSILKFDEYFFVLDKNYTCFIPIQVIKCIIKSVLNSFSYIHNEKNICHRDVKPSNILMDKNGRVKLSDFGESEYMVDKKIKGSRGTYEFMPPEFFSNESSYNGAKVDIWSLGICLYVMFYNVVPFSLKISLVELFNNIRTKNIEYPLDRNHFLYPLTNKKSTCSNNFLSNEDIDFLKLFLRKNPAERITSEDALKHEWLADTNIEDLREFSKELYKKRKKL

[8] = target: Calcium-dependent protein kinase 4 (Plasmodium falciparum (isolate 3D7)) (UniProt Q8IBS5); assay: PfCDPK4 kinase inhibitors, biochemical, TCAMS library (AID 1159588; cut-off not given, nearly all actives have IC50 up to about 0.91 µM); conditions: recombinant PfCDPK4, Kinase-Glo ATP depletion luminescence
Sequence of Calcium-dependent protein kinase 4 (Plasmodium falciparum (isolate 3D7)) (Q8IBS5 whole entry, looked up): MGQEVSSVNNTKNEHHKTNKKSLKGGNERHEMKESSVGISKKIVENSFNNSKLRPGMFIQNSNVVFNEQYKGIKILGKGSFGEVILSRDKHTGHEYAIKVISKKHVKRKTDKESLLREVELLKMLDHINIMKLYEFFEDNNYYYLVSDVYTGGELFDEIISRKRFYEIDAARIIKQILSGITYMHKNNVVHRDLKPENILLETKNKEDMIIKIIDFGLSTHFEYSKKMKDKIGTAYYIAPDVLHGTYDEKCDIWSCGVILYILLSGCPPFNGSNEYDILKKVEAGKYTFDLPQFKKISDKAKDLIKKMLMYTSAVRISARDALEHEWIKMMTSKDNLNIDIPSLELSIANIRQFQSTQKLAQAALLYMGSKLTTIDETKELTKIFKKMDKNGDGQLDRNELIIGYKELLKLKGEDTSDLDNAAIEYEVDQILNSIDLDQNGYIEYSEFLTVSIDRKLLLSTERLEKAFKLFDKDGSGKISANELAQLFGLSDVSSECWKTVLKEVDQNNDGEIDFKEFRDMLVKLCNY

| Structure (SMILES) | growth inhibition [1] | inhibition [2] | inhibition [3] | growth inhibition [4] | outcome [5] | outcome [6] | outcome [7] | outcome [8] |
| --- | --- | --- | --- | --- | --- | --- | --- | --- |
| Cc1ccc(-c2nc3ccc(C(=O)NC4CCC(N5CCCc6ccc(C#N)cc6C5)CC4)cc3[nH]2)cc1 (stereo not given) | 49% | 23% | -2% | 101% (active) | inactive | inactive | inactive | inactive |
| Cc1ccc(NC(=O)c2ccc3ncccc3c2)cc1OC1CCN(CCC(C)C)CC1 | 48% | 2% | -4% | 94% (active) | inactive | inactive | inactive | inactive |
| CC[C@H]1CN(C/C=C/c2ccc(OC)cc2)CC[C@H]1CCCc1ccnc2ccc(O)cc12 | 72% (active) | 24% | 1% | 99% (active) | inactive | inactive | inactive | inactive |
| CCOC(=O)C1=C(C)N=c2sc(=Cc3cc(Cl)ccc3O)c(=O)n2C1c1ccc2c(c1)OCO2 (stereo not given) | 91% (active) | -2% | -1% | 96% (active) | inactive | inactive | inactive | inactive |
| Cc1cccc(-c2nn(-c3ccccc3)cc2C(=O)Nc2nnc(C)o2)c1 | 63% (active) | 38% | 4% | 84% (active) | inactive | inactive | inactive | inactive |
| Cc1ccc(-c2cc(C(=O)Nc3ccc(S(=O)(=O)N4CC(C)OC(C)C4)cc3)[nH]n2)c(O)c1 (stereo not given) | 98% (active) | 16% | -1% | 91% (active) | inactive | inactive | inactive | inactive |
| CC1CCN(C(=O)CSc2nc(-c3ccc(C(C)C)cc3)no2)CC1 | 84% (active) | -1% | 2% | 98% (active) | inactive | inactive | inactive | inactive |
| Cc1ccc(-c2ccc3c(c2)C=C(C(=O)NCC2CCN(CC4CCN(C(=O)/C=C/c5ccc(Cl)c(Cl)c5)CC4)CC2)CCC3)cc1 | 70% (active) | 96% (active) | -7% | 99% (active) | inactive | inactive | inactive | inactive |
| COc1ccc(CC(=O)NC(CCCN2CCC(c3ccccc3)CC2)c2ccc(Cl)c(Cl)c2)cc1OC (stereo not given) | 57% (active) | 28% | -7% | 82% (active) | inactive | inactive | inactive | inactive |
| CN(C)CCN(C)Cc1ccc(-c2ccc(NC(=O)c3ccc(Cl)cc3)cc2)cc1 | 19% | 51% (active) | -2% | 91% (active) | inactive | inactive | inactive | inactive |
| COc1ccc(CN2CCC(CNCC(c3ccccc3)c3ccccc3)CC2)cc1 | 95% (active) | 84% (active) | -4% | 102% (active) | inactive | inactive | inactive | inactive |
| CN(/N=C/C=C/c1ccc(Cl)cc1)c1nc(NCCc2ccc(O)cc2)nc(N2CCNCC2)n1 | 69% (active) | 14% | 1% | 92% (active) | inactive | inactive | inactive | inactive |
| COc1ccc2nccc(C(=O)NC3CCC(CCN4CCc5cc(C#N)ccc5C4)CC3)c2c1 (stereo not given) | 1% | 12% | 1% | 97% (active) | inactive | inactive | inactive | inactive |
| CN(C)CCOc1ccc(NC(=O)Nc2ccnc3c(Br)cccc23)cc1Cl | 25% | 10% | 0% | 97% (active) | inactive | inactive | inactive | inactive |
| CC(Cc1ccc(NC(=O)c2ccc(CNCCCCc3ccccc3)cc2)cc1)NCCc1cccc(Cl)c1 (stereo not given) | 96% (active) | 100% (active) | -1% | 100% (active) | inactive | inactive | inactive | inactive |
| CC(=O)NCCNc1nccc(N2CCc3ncnc(Nc4ccc(OCc5ccccn5)c(Cl)c4)c3C2)n1 | 99% (active) | -12% | 10% | 99% (active) | inactive | inactive | inactive | inactive |
| COc1cccc(NC(=O)[C@H](C(C)C)n2c(=O)[nH]c3ccccc3c2=O)c1 | 100% (active) | -1% | -1% | 101% (active) | inactive | inactive | inactive | inactive |
| CCCCNc1cc(NCCCC)c2c(n1)[nH]c1ccccc12 | 94% (active) | 13% | -1% | 100% (active) | inactive | inactive | inactive | inactive |
| CN1CCCN(c2ccnc3cc4c(cc23)N(C(=O)c2ccccc2Cl)CC4)CC1 | 30% | 4% | 3% | 88% (active) | inactive | inactive | inactive | inactive |
| COC(=O)c1cccc(N2CCN(CCCNC(=O)/C(=C/C=C/c3cc4cc(Cl)c(Cl)cc4[nH]3)OC)CC2)c1 | 59% (active) | 38% | -1% | 100% (active) | inactive | inactive | inactive | inactive |

| Structure (SMILES) | growth inhibition [1] | inhibition [2] | inhibition [3] | growth inhibition [4] | outcome [5] | outcome [6] | outcome [7] | outcome [8] |
| --- | --- | --- | --- | --- | --- | --- | --- | --- |
| Cc1nc(N)nc(N)c1CCCOc1ccc(Br)cc1 | 5% | 30% | 1% | 97% (active) | inactive | inactive | inactive | inactive |
| CCNc1c2ccc(Cl)cc2nc2ccc(OC)cc12 | 100% (active) | 16% | 0% | 99% (active) | inactive | inactive | inactive | inactive |
| Cc1cc(-c2ccc(CNC3Cc4ccccc4C3)cc2)ccc1S(=O)(=O)NCCN1CCCC1 | 73% (active) | 99% (active) | 0% | 101% (active) | inactive | inactive | inactive | inactive |
| O=C(Nc1ccc(Cl)cc1)Nc1ccc2nonc2c1 | 77% (active) | -25% | -4% | 94% (active) | inactive | inactive | inactive | inactive |
| CC1=C(C(=O)Nc2ccc(Cl)cc2)C(c2ccncc2)n2nc(C(F)(F)F)nc2N1 (stereo not given) | 49% | 25% | -5% | 87% (active) | inactive | inactive | inactive | inactive |
| CC(=O)Nc1ccc(C2NC(=O)NC(c3ccccc3)=C2c2nc3ccccc3s2)cc1 (stereo not given) | 96% (active) | -3% | 3% | 93% (active) | inactive | inactive | inactive | inactive |
| COC(=O)c1ccc(NC(=O)Nc2ccc(Cn3ncc(N4CCCNCC4)c(Cl)c3=O)cc2)cc1 | 43% | -1% | -1% | 83% (active) | inactive | inactive | inactive | inactive |
| CC(C)NCc1cccc(-c2cccc(NC(=O)c3cccc(Cl)c3)c2)c1 | 38% | 36% | -10% | 98% (active) | inactive | inactive | inactive | inactive |
| O=C1Nc2cccc3c2C1(CCCCN1CCC(c2c(-c4ccc(F)cc4)[nH]c4ccccc24)CC1)CCC3 (stereo not given) | 28% | 25% | -4% | 91% (active) | inactive | inactive | inactive | inactive |
| COC(=O)C1=C(C)NC2=C(C(=O)CC(c3ccc(OC)c(OC)c3)C2)C1c1cccc(O)c1 (stereo not given) | 69% (active) | 2% | 5% | 99% (active) | inactive | inactive | inactive | inactive |
| NC1CCN(Cc2cccc(-c3cccc(-c4nc5ccccc5[nH]4)c3)c2)C1 (stereo not given) | -2% | 14% | -3% | 100% (active) | inactive | inactive | inactive | inactive |
| CCC(NC[C@@H](O)[C@H](Cc1ccccc1)NC(=O)c1cc(C2CCCC2)cc(N2CCCC2=O)c1)c1cccc(Cl)c1 (stereo not given in full) | 97% (active) | 7% | -8% | 100% (active) | inactive | inactive | inactive | inactive |
| COc1ccccc1CCCON1C(N)=NC(N)=NC1(C)C | 92% (active) | 68% (active) | -1% | 95% (active) | inactive | inactive | inactive | inactive |
| CC(=O)Nc1cccc(CNCc2ccc(-c3cnc(N4CCCC(C)(C)C4)nc3)cc2)c1 | 75% (active) | 10% | 0% | 93% (active) | inactive | inactive | inactive | inactive |
| Cc1cc(N2CCCCC2)nc2ccc(NC(=O)c3cc(=O)c4ccccc4o3)cc12 | 19% | 15% | -7% | 98% (active) | inactive | inactive | inactive | inactive |
| O=C(/C=C/c1c(Cl)cccc1Cl)NC1CCC(CN2CCC(c3c[nH]c4ccncc34)CC2)CC1 (stereo not given) | 100% (active) | 78% (active) | 2% | 99% (active) | inactive | inactive | inactive | inactive |
| O=C(Nc1ccc(OC2CCN(Cc3ccccc3)C2)c(Cl)c1)c1ccco1 (stereo not given) | 94% (active) | 13% | 6% | 95% (active) | inactive | inactive | inactive | inactive |
| CCN(CCNC(=O)Nc1cc(C(F)(F)F)cc(C(F)(F)F)c1)c1cccc(C)c1 | 100% (active) | -3% | 4% | 98% (active) | inactive | inactive | inactive | inactive |
| Nc1cccc(CNCc2ccc(-c3cccc(-c4nc5ccc(F)cc5[nH]4)c3)cc2)c1 | 94% (active) | 36% | -3% | 101% (active) | inactive | inactive | inactive | inactive |
| Cc1cccc2[nH]c(-c3ccc(-c4ccc(CNCCN5CCNCC5)cc4)s3)nc12 | -2% | 30% | 3% | 88% (active) | inactive | inactive | inactive | inactive |
